Reference: PubChem BioAssay (EPA / NIEHS)
Inconclusive results are not listed. Active and inactive are the calls of the source. How the source made its calls, unless noted: active means hit-call score of the fitted dose curve at least 0.9, where 1 is the maximum; inactive means score below 0.9.

Tests used:
[1] = target: Bile acid receptor (Homo sapiens) (UniProt Q96RI1); assay: ATG_FXR_TRANS: Attagene TRANS-FACTORIAL HepG2 Assay for Farnesoid X Receptor (FXR) (AID 2282979; active means hit-call score of the fitted dose curve at least 0.9, where 1 is the maximum;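 further: hits raise reporter mRNA above DMSO so AC50 marks FXR activation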); conditions: HepG2 Attagene TRANS FXR-GAL4 reporter transcription
Bile acid receptor (Homo sapiens), sequence (Q96RI1 whole entry, looked up, the tested form may be a part): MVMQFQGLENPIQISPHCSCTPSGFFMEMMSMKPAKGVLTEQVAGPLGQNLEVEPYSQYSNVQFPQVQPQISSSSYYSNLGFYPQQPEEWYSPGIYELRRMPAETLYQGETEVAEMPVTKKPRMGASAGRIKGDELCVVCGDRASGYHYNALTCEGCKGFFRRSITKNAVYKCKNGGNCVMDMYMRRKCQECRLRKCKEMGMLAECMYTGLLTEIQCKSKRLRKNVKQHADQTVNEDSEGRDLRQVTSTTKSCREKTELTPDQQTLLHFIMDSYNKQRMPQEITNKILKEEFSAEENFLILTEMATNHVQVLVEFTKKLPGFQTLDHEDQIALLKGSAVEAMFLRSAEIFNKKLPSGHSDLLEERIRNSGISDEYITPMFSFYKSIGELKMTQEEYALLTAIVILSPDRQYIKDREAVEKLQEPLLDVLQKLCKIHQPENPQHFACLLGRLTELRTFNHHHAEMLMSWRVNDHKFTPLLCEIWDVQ
Procedure, shortened: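 Reporter transcripts from transfected HepG2 cells were measured 24 h after dosing, using RT-PCR with capillary electrophoresis of 6-FAM-labelled fragments. The read-out reflects activity of exogenous FXR-Gal4 chimera on GAL4-UAS units, with induction relative to DMSO.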

[2] = target: Oxysterols receptor LXR-beta (Homo sapiens) (UniProt P55055); assay: ATG_LXRb_TRANS: Attagene TRANS-FACTORIAL HepG2 Assay for human Liver X Receptor beta (LXRb) (AID 2282981; active means hit-call score of the fitted dose curve at least 0.9, where 1 is the maximum); conditions: HepG2 Attagene TRANS GAL4-LXRb reporter, mRNA
Oxysterols receptor LXR-beta (Homo sapiens), sequence (P55055 whole entry, looked up, the tested form may be a part): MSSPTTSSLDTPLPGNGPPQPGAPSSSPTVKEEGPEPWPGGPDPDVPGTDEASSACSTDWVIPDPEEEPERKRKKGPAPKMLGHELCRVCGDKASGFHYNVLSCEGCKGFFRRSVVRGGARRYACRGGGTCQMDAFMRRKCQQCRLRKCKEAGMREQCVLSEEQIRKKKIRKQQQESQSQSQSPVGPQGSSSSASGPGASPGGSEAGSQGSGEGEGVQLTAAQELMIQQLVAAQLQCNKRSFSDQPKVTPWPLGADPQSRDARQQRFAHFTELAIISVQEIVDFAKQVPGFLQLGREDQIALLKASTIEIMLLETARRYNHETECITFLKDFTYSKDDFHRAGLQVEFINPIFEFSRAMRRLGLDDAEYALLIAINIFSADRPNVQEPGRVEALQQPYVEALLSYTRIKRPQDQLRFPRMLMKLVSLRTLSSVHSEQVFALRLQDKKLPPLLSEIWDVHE
Procedure, shortened: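 In this TRANS format, exogenous chimeric NR-Gal4 protein activity, not endogenous factors, drives reporter expression in transfected human HepG2 cells. Exposure lasted 24 h; reporter mRNA was read by fluorescent capillary electrophoresis.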

[3] = target: Hepatocyte nuclear factor 4-alpha (Homo sapiens) (UniProt P41235); assay: ATG_HNF4a_TRANS: Attagene TRANS-FACTORIAL HepG2 Assay for human Hepatocyte Nuclear Factor 4 alpha (HNF4a) (AID 2282982; active means hit-call score of the fitted dose curve at least 0.9, where 1 is the maximum); conditions: HepG2 HNF4a transactivation reporter, mRNA readout
Hepatocyte nuclear factor 4-alpha (Homo sapiens), sequence (P41235 whole entry, looked up, the tested form may be a part): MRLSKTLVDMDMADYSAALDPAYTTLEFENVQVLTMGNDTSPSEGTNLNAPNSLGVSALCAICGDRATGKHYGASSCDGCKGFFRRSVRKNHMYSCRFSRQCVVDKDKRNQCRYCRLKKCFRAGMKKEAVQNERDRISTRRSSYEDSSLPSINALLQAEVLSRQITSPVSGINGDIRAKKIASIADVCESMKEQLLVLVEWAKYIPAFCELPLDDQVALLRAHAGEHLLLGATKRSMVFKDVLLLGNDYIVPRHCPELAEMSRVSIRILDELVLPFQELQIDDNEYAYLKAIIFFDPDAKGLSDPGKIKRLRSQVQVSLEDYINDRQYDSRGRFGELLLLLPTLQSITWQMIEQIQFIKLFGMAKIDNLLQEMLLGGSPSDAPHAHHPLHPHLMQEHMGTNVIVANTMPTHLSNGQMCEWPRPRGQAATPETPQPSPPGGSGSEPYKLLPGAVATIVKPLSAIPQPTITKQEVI
Procedure, shortened: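 Cells used were human HepG2, transiently carrying GAL4-UAS reporter units read out against exogenous NR-GAL4 chimeras. Reporter transcript levels after 24 h dosing were quantified by fluorescent RT-PCR and capillary electrophoresis.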

[4] = ATG_M_06_TRANS: Attagene TRANS-FACTORIAL HepG2 Assay for M06 Transcription Factor (Internal Marker) (AID 2282983; active means hit-call score of the fitted dose curve at least 0.9, where 1 is the maximum); conditions: HepG2 Attagene TRANS M06 internal marker reporter
Procedure, shortened: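 Cells: HepG2, transient multi-reporter transfection. Exposure: 24 h. Detection: RT-PCR, 6-FAM labelling, HpaI digestion (2 h, 37 °C), capillary electrophoresis. Baseline: DMSO.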

[5] = target: Nuclear receptor subfamily 4 group A member 2 (Homo sapiens) (UniProt P43354); assay: ATG_NURR1_TRANS: Attagene TRANS-FACTORIAL HepG2 Assay for human Nuclear Receptor Related Protein 1 (NURR1) (AID 2282985; active means hit-call score of the fitted dose curve at least 0.9, where 1 is the maximum); conditions: HepG2 Attagene TRANS reporter, mRNA readout
Nuclear receptor subfamily 4 group A member 2 (Homo sapiens), sequence (P43354 whole entry, looked up): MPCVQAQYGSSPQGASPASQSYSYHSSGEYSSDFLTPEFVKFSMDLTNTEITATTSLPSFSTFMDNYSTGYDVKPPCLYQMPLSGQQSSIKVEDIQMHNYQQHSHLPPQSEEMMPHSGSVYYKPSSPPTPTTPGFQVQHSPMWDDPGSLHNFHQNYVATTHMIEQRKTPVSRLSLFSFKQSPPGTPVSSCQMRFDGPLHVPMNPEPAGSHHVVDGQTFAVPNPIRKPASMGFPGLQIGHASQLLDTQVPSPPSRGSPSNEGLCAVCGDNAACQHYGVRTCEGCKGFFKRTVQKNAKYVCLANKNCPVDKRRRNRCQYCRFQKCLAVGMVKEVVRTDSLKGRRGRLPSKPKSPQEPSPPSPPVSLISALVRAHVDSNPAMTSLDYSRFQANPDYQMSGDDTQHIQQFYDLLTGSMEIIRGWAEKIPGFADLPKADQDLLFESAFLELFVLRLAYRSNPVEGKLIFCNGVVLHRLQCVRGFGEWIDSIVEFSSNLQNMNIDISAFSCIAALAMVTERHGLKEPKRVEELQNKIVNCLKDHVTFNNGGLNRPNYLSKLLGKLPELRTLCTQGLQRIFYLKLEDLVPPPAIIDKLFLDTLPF
Procedure, shortened: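 After 24 h chemical dosing, total RNA from transiently transfected HepG2 cells was reverse-transcribed and reporter cDNA PCR-amplified, FAM-labelled and analysed by capillary electrophoresis. Activity fitted in positive direction, DMSO as negative control.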

[6] = target: Transcriptional activator Myb (Homo sapiens) (UniProt P10242); assay: ATG_Myb_CIS: Attagene CIS-FACTORIAL HepG2 Assay for human Myeloblastosis (Myb) Proto-Oncogene Transcription Factor (AID 2282986); conditions: HepG2 Attagene CIS-FACTORIAL Myb reporter transcription; actives raise or lower the signal
Transcriptional activator Myb (Homo sapiens), sequence (P10242 whole entry, looked up): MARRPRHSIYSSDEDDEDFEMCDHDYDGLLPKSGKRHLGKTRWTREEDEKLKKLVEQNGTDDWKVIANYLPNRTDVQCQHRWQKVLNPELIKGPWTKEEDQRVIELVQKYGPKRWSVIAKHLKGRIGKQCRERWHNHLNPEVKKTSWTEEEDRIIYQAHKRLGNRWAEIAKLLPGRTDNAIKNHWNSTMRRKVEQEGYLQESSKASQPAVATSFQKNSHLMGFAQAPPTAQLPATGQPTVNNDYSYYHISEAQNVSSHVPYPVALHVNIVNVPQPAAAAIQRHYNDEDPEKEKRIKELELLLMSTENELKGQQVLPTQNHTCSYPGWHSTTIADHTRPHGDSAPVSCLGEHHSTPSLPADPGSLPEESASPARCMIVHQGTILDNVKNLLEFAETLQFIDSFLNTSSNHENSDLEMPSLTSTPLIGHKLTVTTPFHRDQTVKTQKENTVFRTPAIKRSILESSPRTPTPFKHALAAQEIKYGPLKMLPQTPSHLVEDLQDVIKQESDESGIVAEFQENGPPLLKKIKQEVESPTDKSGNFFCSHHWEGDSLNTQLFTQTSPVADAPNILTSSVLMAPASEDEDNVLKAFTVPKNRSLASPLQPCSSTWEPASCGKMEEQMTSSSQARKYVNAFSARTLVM
Procedure, shortened: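 Transiently transfected HepG2 cells, treated 24 h. Reporter mRNA quantified by RT-PCR/capillary electrophoresis; bidirectional fit relative to DMSO.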

[7] = target: Nuclear respiratory factor 1 (Homo sapiens) (UniProt Q16656); assay: ATG_NRF1_CIS: Attagene CIS-FACTORIAL HepG2 Assay for human Nuclear Respiratory Factor 1 (NRF1) Orphan Gene (AID 2282987); conditions: HepG2 NRF1 cis-element reporter, Attagene multiplex; actives raise or lower the signal
Nuclear respiratory factor 1 (Homo sapiens), sequence (Q16656 whole entry, looked up, the tested form may be a part): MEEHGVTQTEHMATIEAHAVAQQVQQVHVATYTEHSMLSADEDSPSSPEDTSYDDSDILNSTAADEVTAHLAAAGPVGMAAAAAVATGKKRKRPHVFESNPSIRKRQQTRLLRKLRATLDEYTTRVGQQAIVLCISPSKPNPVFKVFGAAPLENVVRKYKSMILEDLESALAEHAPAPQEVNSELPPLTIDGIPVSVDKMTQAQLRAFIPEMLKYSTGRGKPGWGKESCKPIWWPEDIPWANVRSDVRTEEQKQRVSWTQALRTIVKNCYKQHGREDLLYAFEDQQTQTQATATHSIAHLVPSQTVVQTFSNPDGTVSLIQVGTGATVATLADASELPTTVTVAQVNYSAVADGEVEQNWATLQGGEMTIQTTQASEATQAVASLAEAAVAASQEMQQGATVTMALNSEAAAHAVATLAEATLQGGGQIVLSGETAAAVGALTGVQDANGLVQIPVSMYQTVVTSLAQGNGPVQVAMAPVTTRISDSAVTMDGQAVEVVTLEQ
Procedure, shortened: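 Cells (HepG2, transient MRTU transfection) are exposed to compound for 24 h, then RNA isolated and reporter mRNA amplified and fluorescently labelled. Fragments are separated by capillary electrophoresis; signal change is fitted bidirectionally relative to DMSO.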

[8] = target: Myc proto-oncogene protein (Homo sapiens) (UniProt P01106); assay: ATG_Myc_CIS: Attagene CIS-FACTORIAL HepG2 Assay for human Myelocytomatosis (Myc) Proto-Oncogene Transcription Factor (AID 2282990); conditions: HepG2, Attagene cis-reporter transcription factor activity; actives raise or lower the signal
Myc proto-oncogene protein (Homo sapiens), sequence (P01106 whole entry, looked up): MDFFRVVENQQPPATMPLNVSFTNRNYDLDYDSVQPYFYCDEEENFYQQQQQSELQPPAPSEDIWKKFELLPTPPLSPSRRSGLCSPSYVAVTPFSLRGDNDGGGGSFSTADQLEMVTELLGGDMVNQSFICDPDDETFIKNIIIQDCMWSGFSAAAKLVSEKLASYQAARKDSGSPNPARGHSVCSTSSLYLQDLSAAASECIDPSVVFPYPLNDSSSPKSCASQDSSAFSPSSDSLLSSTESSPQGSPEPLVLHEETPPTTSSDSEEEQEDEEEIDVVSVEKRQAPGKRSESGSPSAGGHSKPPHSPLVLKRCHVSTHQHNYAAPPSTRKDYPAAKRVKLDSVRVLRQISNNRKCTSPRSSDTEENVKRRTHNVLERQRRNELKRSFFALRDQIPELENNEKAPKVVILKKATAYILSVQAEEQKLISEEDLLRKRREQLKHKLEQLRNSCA
Procedure, shortened: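 DMSO-normalised, bidirectionally fitted reporter mRNA signal. HepG2 cells transfected with cis reporter constructs, treated 24 h; transcripts detected by RT-PCR, 6-FAM primer extension and CE.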

[9] = ATG_NF_kB_CIS: Attagene CIS-FACTORIAL HepG2 Assay for human Nuclear Factor Kappa B (NF-kB) (AID 2282991); conditions: HepG2 Attagene cis-factorial NF-kB reporter mRNA; actives raise or lower the signal
Procedure, shortened: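 Measures mRNA induction of an NF-kB-responsive cis-element reporter in HepG2 cells transfected with multiple reporter units, sampled 24 h post-dosing; quantified by fluorescence after RT-PCR and capillary electrophoresis, fitted for activation or inhibition against DMSO.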

[10] = ATG_NRF2_ARE_CIS: Attagene CIS-FACTORIAL HepG2 Assay for human Nuclear Factor Erythroid 2 Related Factor 2 (NFR2) response to Antioxidant Response Elements (ARE) (AID 2282992); conditions: HepG2 Attagene ARE/NRF2 reporter, transcription factor activity; actives raise or lower the signal;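 on AC50: reporter mRNA level measured by RT-PCR and capillary electrophoresis fluorescence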
Procedure, shortened: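 Transient MRTU transfection of HepG2; 24 h compound exposure; TriZol RNA, RT with oligo(dT), PCR, 6-FAM primer extension, HpaI cut, CE. Bidirectional fit vs DMSO.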

[11] = ATG_Oct_MLP_CIS: Attagene CIS-FACTORIAL HepG2 Assay for human Octamer-Binding Transcription Factor (Oct) (AID 2282993); conditions: HepG2 Attagene cis-factorial Oct reporter, mRNA; actives raise or lower the signal
Procedure, shortened: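 Read-out: reporter mRNA via RT-PCR plus capillary electrophoresis of 6-FAM-labelled fragments. Transiently transfected HepG2, 24 h exposure, endogenous TF activity on cis elements. Gain or loss of signal fitted relative to DMSO.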

[12] = target: Cellular tumor antigen p53 (Homo sapiens) (UniProt P04637); assay: ATG_p53_CIS: Attagene CIS-FACTORIAL HepG2 Assay for human p53 Transcription Factor (AID 2282994); conditions: HepG2 p53 cis-element reporter, Attagene mRNA; actives raise or lower the signal
Cellular tumor antigen p53 (Homo sapiens), sequence (P04637 whole entry, looked up): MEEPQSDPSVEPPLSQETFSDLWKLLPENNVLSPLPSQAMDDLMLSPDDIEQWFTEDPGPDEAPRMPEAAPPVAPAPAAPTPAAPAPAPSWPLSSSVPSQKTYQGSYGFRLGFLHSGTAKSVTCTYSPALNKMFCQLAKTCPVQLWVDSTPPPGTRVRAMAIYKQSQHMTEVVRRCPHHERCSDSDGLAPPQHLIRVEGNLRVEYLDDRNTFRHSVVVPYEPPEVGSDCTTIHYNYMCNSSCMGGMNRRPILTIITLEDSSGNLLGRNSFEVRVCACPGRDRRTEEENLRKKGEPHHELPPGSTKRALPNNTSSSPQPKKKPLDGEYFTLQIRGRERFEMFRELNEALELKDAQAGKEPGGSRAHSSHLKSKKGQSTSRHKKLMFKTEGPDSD
Procedure, shortened: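 HepG2, transient MRTU transfection (cis promoter elements, endogenous TFs); 24 h dosing; RNA isolation, RT-PCR, 6-FAM primer extension, HpaI digest, CE fluorescence; bidirectional fit vs DMSO.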

[13] = target: Oxysterols receptor LXR-alpha (Homo sapiens) (UniProt Q13133); assay: ATG_LXRa_TRANS: Attagene TRANS-FACTORIAL HepG2 Assay for human Liver X Receptor alpha (LXRa) (AID 2282980; active means hit-call score of the fitted dose curve at least 0.9, where 1 is the maximum); conditions: HepG2 Attagene TRANS reporter, LXRa transactivation
Oxysterols receptor LXR-alpha (Homo sapiens), sequence (Q13133 whole entry, looked up, the tested form may be a part): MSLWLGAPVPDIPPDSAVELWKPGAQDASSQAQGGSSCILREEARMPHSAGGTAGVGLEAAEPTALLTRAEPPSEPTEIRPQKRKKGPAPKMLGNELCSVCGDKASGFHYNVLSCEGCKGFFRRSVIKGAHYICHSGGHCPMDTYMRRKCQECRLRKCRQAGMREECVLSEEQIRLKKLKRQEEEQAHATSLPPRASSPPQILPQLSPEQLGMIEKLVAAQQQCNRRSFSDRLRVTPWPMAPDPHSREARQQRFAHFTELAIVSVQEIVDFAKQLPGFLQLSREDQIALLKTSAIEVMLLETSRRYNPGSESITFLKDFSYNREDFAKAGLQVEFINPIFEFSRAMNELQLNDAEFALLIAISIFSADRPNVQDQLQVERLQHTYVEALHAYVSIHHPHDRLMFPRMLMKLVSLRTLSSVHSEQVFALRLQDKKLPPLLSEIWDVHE
Procedure, shortened: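 Chemical-induced reporter mRNA measured by RT-PCR with fluorescent labelling and capillary electrophoresis after 24 h dosing of transiently transfected HepG2 cells expressing exogenous NR-Gal4 chimeras; increases scored against DMSO baseline.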

[14] = ATG_NFI_CIS: Attagene CIS-FACTORIAL HepG2 Assay for human Nuclear Factor I (NFI) (AID 2282989); conditions: HepG2 cis-regulatory reporter, NFI response element transcription; actives raise or lower the signal
Procedure, shortened: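 Read-out: reporter mRNA via RT-PCR plus capillary electrophoresis with fluorescence detection. Transiently transfected HepG2 (endogenous TF activity on cis promoters), 24 h compound exposure; gain or loss of signal fitted against DMSO.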

[15] = ATG_M_32_TRANS: Attagene TRANS-FACTORIAL HepG2 Assay for M32 Transcription Factor (Internal Marker) (AID 2282984; active means hit-call score of the fitted dose curve at least 0.9, where 1 is the maximum;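 further: transcript level of a background control reporter unit measured by RT-PCR and capillary electrophoresis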); conditions: HepG2 Attagene TRANS M32 internal marker reporter
Procedure, shortened: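 Human hepatoma HepG2, transient MRTU transfection, 24 h treatment. RNA → RT-PCR → fluorescent primer extension → HpaI digest (2 h, 37 C) → CE. Positive-direction fit vs DMSO.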

Measured: AC50

NC(=O)N=NC(N)=O
not listed: [13] | [14] | [15]
inactive: all other assays above

CC(C)COC(=O)C=Cc1ccccc1
active: [10] 18.4 µM
not listed: [3] | [6] | [8] | [15]
inactive: all other assays above

CCOC(=O)N1CCC(=C2c3ccc(Cl)cc3CCc3cccnc32)CC1
active: [5] 15.6 µM | [12] 7.13 µM
not listed: [2] | [3] | [4] | [10] | [13]
inactive: all other assays above

C1=CCCC1
not listed: [2] | [3] | [5] | [6] | [13]
inactive: all other assays above

CC(C)c1ccc2c(C(C)C)cc(C(C)C)c(S(=O)(=O)O)c2c1
active: [5] 48 µM | [10] 25.9 µM
not listed: [2] | [3] | [4] | [9] | [13]
inactive: all other assays above

O=C(C(Cl)Cl)N1CCOC12CCCCC2
active: [8] 8.87 µM | [10] 7.52 µM
not listed: [4] | [5] | [13]
inactive: all other assays above

CC[C@H]1OC(=O)[C@H](C)[C@@H](O[C@H]2C[C@@](C)(OC)[C@@H](O)[C@H](C)O2)[C@H](C)[C@@H](O[C@@H]2O[C@H](C)C[C@H](N(C)C)[C@H]2O)[C@](C)(O)C[C@@H](C)C(=NOCOCCOC)[C@H](C)[C@@H](O)[C@]1(C)O
not listed: [4] | [6] | [11] | [12] | [13] | [15]
inactive: all other assays above

O=S(=O)(O)c1cc(S(=O)(=O)O)c2ccc3c(S(=O)(=O)O)cc(S(=O)(=O)O)c4ccc1c2c43
not listed: [3] | [4]
inactive: all other assays above

CCC(Cc1ccccc1)(C(=O)c1ccc(N2CCOCC2)cc1)N(C)C (configuration not stated)
active: [13] 23.3 µM | [2] 27.5 µM | [5] 41 µM | [7] 30.3 µM | [10] 37.2 µM
not listed: [3] | [4]
inactive: all other assays above

O=C1OC(=O)c2cc(Oc3ccc4c(c3)C(=O)OC4=O)ccc21
not listed: [5] | [7] | [13] | [15]
inactive: all other assays above

COC(=O)c1sccc1S(N)(=O)=O
not listed: [2] | [3] | [4] | [13]
inactive: all other assays above
